Data taken from the supplement of paper PMC3334620.
In all, about 33,000 sequences were measured (“E-score (-0.5 to 0.5)”: median about -0.012, highest 2% from about 0.27 on). This excerpt belongs to a sample that is enriched for the highest values.

Target: T1, Vhr1 (UniProt P40522)
T1 sequence: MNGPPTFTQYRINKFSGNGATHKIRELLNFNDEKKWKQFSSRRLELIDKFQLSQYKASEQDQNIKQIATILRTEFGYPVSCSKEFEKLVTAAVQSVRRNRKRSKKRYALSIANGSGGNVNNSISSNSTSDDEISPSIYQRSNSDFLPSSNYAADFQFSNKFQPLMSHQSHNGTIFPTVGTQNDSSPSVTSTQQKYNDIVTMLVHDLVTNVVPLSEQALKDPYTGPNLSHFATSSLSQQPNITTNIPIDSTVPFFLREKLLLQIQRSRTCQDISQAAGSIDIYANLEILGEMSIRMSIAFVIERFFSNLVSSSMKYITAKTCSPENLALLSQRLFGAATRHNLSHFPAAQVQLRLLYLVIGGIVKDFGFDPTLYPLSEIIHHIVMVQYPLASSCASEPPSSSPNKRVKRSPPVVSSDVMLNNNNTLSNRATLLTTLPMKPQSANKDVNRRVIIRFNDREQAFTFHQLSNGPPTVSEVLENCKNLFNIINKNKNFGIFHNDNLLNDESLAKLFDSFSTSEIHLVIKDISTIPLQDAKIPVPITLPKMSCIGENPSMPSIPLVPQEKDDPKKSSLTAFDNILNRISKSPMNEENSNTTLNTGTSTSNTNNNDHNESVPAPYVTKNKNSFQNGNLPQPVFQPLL
Assay: PBM E-score (8-mer binding enrichment) (E-score (-0.5 to 0.5)); higher = stronger / more preferred TF binding
Conditions: protein concentration: 200 nM; construct: GST-full length
Experimental: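 Universal 'all 10-mer' protein binding microarrays (Agilent AMADID 015681) probed with GST-tagged S. cerevisiae TFs (full-length or DBD) made by in vitro transcription/translation (PURExpress), about 100-200 nM. Bound TF was detected with fluorescent anti-GST. Each ungapped 8-mer (which stands for itself and its reverse complement) is scored by the PBM enrichment score (E-score), a modified Wilcoxon-Mann-Whitney statistic from -0.5 to +0.5, computed with the Universal PBM Analysis Suite. Scale: above 0.35 generally sequence-specific binding.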

Sequence	PBM E-score
AAGAGTCG	0.281
CTCAGTGA	0.111
GCCTGCGA	-0.00738
TGATTCAA	0.326
ACGCACAG	0.04
CTTGCAAC	0.0737
CTCCCTAA	-0.107
CACACACG	0.272
AAGCTTCC	-0.37
CAGGGGCG	0.301
ACTCTTAA	-0.233
CAGGAGTA	-0.00382
AATTGAGG	-0.233
ACTGGTGG	0.0234
ACATGAGT	0.279
AACCATGC	0.234
GATGTATA	0.242
CGAAGAAC	0.0807
CTGGCTCA	0.28
CGACTACC	0.22
CTTTCAAC	-0.128
AGTAGTCC	0.0701
AAAGTACA	0.071

Sequence	PBM E-score
ACTCAACA	0.289
GCGCGCGC	0.379
AGACTTGC	-0.249
GCGCGCGA	0.185
GCCTTATA	-0.0741
ATGAGTAC	0.347
CAATCAGG	0.0706
AGTATGAC	0.311
GCCGGCCA	-0.136
TAGTTGAA	0.134
ACATATCA	0.281
ATGAGATA	0.134
TAGAATCA	0.185
TGATAGCA	0.194
GGACTCAA	0.143
GACGCAAC	-0.169
GCAGCCCA	0.0376
CTTATACC	-0.0429
ATAGGCCG	-0.229
CATGAGAC	0.274
CTGGTTCA	-0.0177
GACTAACA	0.354
CTCCCGCC	0.0303

Sequence	PBM E-score
ACCAACAA	0.359
ACACACAT	0.275
CCATCCTC	0.0474
ATATCATA	0.216
ATTCGATG	0.0921
CTTGAGGC	-0.174
GAGTCTCA	0.256
ACTTCTAT	-0.0176
CATAACGA	0.0162
GACGTTAC	-0.062
AGCGACTG	0.194
AACTAGAA	-0.115
AATCACGG	0.259
GTAACCAA	0.103
AGTAAATC	0.0723
AACTGAGG	-0.0666
CATACTCA	0.285
TCGTCACA	0.0377
ATCTGATC	0.085
AATGATGC	0.0924
CATGTCTC	0.294
CCTGACAA	0.0179
CGAGTCGC	0.34

Sequence	PBM E-score
AGCTGACT	0.413
CAGACTAA	0.117
ACACACAG	0.353
TATGCTCA	0.0368
CACTCACC	0.206
AATGACAC	0.0353
CATAGTCC	0.115
ACAGCTCC	0.0267
CCTCTGCC	-0.286
ACTATGTC	0.091
ACTCTACA	0.0564
AAGTTCGG	-0.155
AATCAGTG	0.0903
GTTTATAA	-0.168
AGCACCAG	-0.0111
TCTTAACA	-0.0919
GTTGATAA	0.109
AGCACTGG	-0.0591
CAATCAAG	0.00756
GCCACCAC	-0.0307
GACTTGAA	-0.152
CGGCAGCA	-0.0628
CATTCAGA	0.0364

Sequence	PBM E-score
CCTCTCGA	-0.142
CCTCAGTA	-0.106
ACCACATA	0.125
GAGTCGCA	0.391
GTCACTCA	0.325
AGGAGGGG	0.284
AAGCTTTA	-0.237
ATATATAC	0.285
ACCGGACT	-0.0358
CCACCAAA	0.0455
AGGCAGCC	-0.0232
GAGCGACC	-0.162
CATGATTC	0.424
AGCAGTCA	0.256
ACATGCCA	0.0538
CGATATGA	0.125
CCTGAGGC	-0.096
TACTCCTA	0.123
ATAATCAG	0.0967
